Laboratory results: PubChem BioAssay AID1851 (National Center for Advancing Translational Sciences (NCATS), 2009)
Among all 16,000 compounds or so, about 5,100 (32%) were called active. Inconclusive results (about 25%) are left out. The list shows a part of the results. Values without a mark were called inactive. Calls follow the shape of the dose curve; as a rule, active = well fitted curve in the direction sought with a large enough effect; inconclusive = small, poorly fitted or top-dose-only effect, or effect the other way; inactive = no such curve, though single readings can be large or run the other way.

target: Cytochrome P450 3A4 (Homo sapiens) (UniProt P08684); experiment: Cytochrome panel assay with activity outcomes; conditions: recombinant CYP, pro-luciferin dealkylation, luminescence, p450-cyp3a4; series mostly up to 57.1 µM
Sequence (P08684 whole entry, looked up): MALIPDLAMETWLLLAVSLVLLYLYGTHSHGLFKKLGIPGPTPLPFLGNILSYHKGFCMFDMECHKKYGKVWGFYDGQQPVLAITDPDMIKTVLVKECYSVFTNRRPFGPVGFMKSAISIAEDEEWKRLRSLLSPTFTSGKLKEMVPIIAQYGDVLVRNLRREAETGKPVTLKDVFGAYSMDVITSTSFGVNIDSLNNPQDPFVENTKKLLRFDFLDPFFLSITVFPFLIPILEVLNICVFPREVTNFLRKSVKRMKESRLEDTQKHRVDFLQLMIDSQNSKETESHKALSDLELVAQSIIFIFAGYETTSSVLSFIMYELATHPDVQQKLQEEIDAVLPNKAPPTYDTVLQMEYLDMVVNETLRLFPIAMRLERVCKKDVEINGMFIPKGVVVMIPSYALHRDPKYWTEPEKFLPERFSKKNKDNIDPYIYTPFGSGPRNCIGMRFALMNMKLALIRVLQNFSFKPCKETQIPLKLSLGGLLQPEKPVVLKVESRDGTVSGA
% is scaled to controls: 0 for no effect and ±100 for the full control effect.

SMILES | AC50 | activity, negative = inhibition
Cc1cc(C)cc(Oc2coc3cc(OC(=O)c4cccs4)ccc3c2=O)c1 | inactive | –
CCOC(=O)c1c(NC(=O)Cn2cc([N+](=O)[O-])cn2)sc2c1CCC2 | 10 µM (active) | –
COc1ccc(-c2nc3cnc(N4CCN(C)CC4)nc3n(C)c2=O)cc1 | inactive | –
CCOCc1cnc(C)nc1NCC(=O)c1c(C)[nH]c2ccccc12 | inactive | –
CCOc1ccc(NC(=O)c2nnn(CC(=O)Nc3ccccc3OC)c2N)cc1 | inactive | –
CCc1c2c(nc3cccc(OC)c13)OC(CC)C2 (stereo unspecified) | inactive | –
COc1ccccc1CN1CCCC2(CCN(C(C)=O)CC2)C1 | inactive | –
Cc1cc([N+](=O)[O-])nn1Cc1ccccc1F | inactive | –
FC(F)(F)c1ccccc1-c1nc(NC2CC2)c2ccccc2n1 | 3.16 µM (active) | –
CC(=O)Nc1cccc(NC(=O)C2CCCN2C(=O)Nc2ccccc2C)c1 (stereo unspecified) | – | 0.0054% [at 11.4 µM]
CCOC(=O)Oc1c(OC)cc(C(=O)O[C@H]2C[C@H]3CN4CCc5c([nH]c6cc(OC)ccc56)[C@@H]4C[C@H]3[C@@H](C(=O)OC)[C@@H]2OC)cc1OC | inactive | –
CCN1CCc2nc(NC(=O)c3ccc4c(c3)OCCO4)sc2C1 | 14.1 µM (active) | –
COc1ccc2[nH]cc(CCNc3ncncc3-c3cccnc3)c2c1 | 0.794 µM (active) | –
Cn1cc(C(=O)OCC2CCN(CCNS(C)(=O)=O)CC2)c2ccccc21 | inactive | –
Clc1ccccc1-c1nc(NC2CCNCC2)c2ccccc2n1 | inactive | –
COc1ccc(S(=O)(=O)N2CCCCCC2)cc1N(C)S(=O)(=O)c1ccc(Cl)cc1 | – | -26.2% [at 2.29 µM]
COc1ccccc1N1CCN(CCCCNC(=O)c2ccc(-c3ccc(C(C)=O)cc3)cc2)CC1 | inactive | –
Cc1ccccc1/C=C\C1=NCCN1 | inactive | –
O=C(Cc1ccccc1[N+](=O)[O-])NCCSCc1c(F)cccc1Cl | 14.1 µM (active) | –
COCC(C)n1c(C)cc(C(=O)CSc2nnc(Nc3ccccc3F)s2)c1C (stereo unspecified) | 1.58 µM (active) | –
COCCN1C(=O)C(=O)/C(=C(/O)c2cccc(OC)c2)C1c1ccc(C)o1 (stereo unspecified) | inactive | –
CCNc1ncc2nc(-c3cc(F)cc(F)c3)c(=O)n(-c3ccc(OC)cc3)c2n1 | 10 µM (active) | –
CCn1nnnc1SCC(=O)c1ccc2c(c1)OCCO2 | inactive | –

SMILES | AC50 | activity, negative = inhibition
COCCNc1cc(-c2ccccc2CN(C)C)ncn1 | inactive | –
COc1ccc(NC(=O)C(F)(F)F)cc1OC | inactive | –
COc1ccc(CN2C(=O)CN(C3CCCCCC3)C(=O)C2c2ccc(OC)c(OC)c2)cc1 (stereo unspecified) | 1.58 µM (active) | –
O=S(=O)(c1ccccc1)N1CCC[C@@]2(CCN(c3ccccc3)C2)C1 | 5.01 µM (active) | –
O=C(O)c1nnsc1-c1csnn1 | – | -19.7% [at 11.4 µM]
CSc1nc(O)c(Cc2ccccc2)c(=O)[nH]1 | inactive | –
COc1ccccc1CNc1ccnc(-c2c(C)noc2C)n1 | 5.01 µM (active) | –
CN(C)c1ncc2nc(-c3cc(F)cc(F)c3)c(=O)n(C[C@H]3CCCO3)c2n1 | inactive | –
COc1ccc(-c2ccc(=N)n(CCCC(=O)O)n2)cc1 | inactive | –
C[C@@H](C[N+](C)(C)C)OC(N)=O | inactive | –
CCNc1ncc2nc(C)c(=O)n(C)c2n1 | inactive | –
CC12CC[C@@H]3c4ccc(OP(=O)(O)O)cc4CCC3C1CCC2=O (stereo partly specified) | – | 5.91% [at 11.4 µM]
O=c1c(-c2ccccc2)c(O)c2cccc3c2n1CCC3 | inactive | –
Cc1ccc(S(=O)(=O)c2c(C)nn(C(C)(C)C)c2OC(=O)c2cccs2)cc1 | 2.24 µM (active) | –
COc1ccc(-c2coc3cc4oc(=O)cc(C)c4cc23)cc1F | inactive | –
O=C(O)c1ccccc1OP(=O)(O)O | inactive | –
COc1ccc(CNc2nc(-c3ccc4c(c3)OCO4)nc3ccccc23)c(OC)c1 | 1.26 µM (active) | –
CC1(C)C(=O)C(c2ccccc2)=C2CN3C(=O)N(CCc4ccccc4)C(=O)C3(Cc3ccc(C(F)(F)F)cc3)C=C21 (stereo unspecified) | 2 µM (active) | –
CS(=O)(=O)c1ccc(Cn2c3c(c4cc(F)cc(F)c42)CCC[C@H]3CC(=O)O)cc1 | 39.8 µM (active) | –
O=C(Nc1cccn2ncnc12)c1ccc(Cl)cc1Cl | inactive | –
CC1(C)Cc2ccccc2C(NNC(=O)c2ccncc2)=N1 | 8.91 µM (active) | –
CCCOc1ccccc1C1CC(=O)NC(C)=C1C(=O)OCC(C)C (stereo unspecified) | 28.2 µM (active) | –
Cc1ncc(COP(=O)(O)O)c(C)c1O | – | -9.44% [at 11.4 µM]

SMILES | AC50 | activity, negative = inhibition
CCCCN(CC)S(=O)(=O)N1CCC(C(=O)NCCCN2CCOCC2)CC1 | 11.2 µM (active) | –
CC(=O)Nc1cccc(N2C(=O)CCC2=O)c1 | inactive | –
C[C@@H](CNC(N)=O)NC(N)=O | – | -2.29% [at 11.4 µM]
O=C1[C@@H]2[C@@H](C(=O)N1c1ccc(OCc3ccccc3)cc1)[C@@H]1c3ccccc3[C@@H]2[n+]2ccccc21 | – | -9.33% [at 11.4 µM]
c1cncc(CNc2ncncc2-c2ccc3c(c2)OCO3)c1 | 0.398 µM (active) | –
COc1ccc(-n2ccnc2SCC(=O)Nc2ccccc2)cc1 | 11.2 µM (active) | –
CCCOc1ccc(Cn2c(C)nc([N+](=O)[O-])c2SCC(O)COC)cc1[N+](=O)[O-] (stereo unspecified) | 14.1 µM (active) | –
COc1ccc(-n2c(CNC(=O)c3cc(OC)c(OC)c(OC)c3)n[nH]c2=S)cc1 | 7.94 µM (active) | –
COc1cccc(C2=NOC(C(=O)Nc3ccc(OC)c(OC)c3)C2)c1 (stereo unspecified) | 6.31 µM (active) | –
O=C(OCn1nnc2ccccc2c1=O)c1cccnc1 | 8.91 µM (active) | –
CCC1(C)CC(CCNS(=O)(=O)c2ccc(C)cc2)(c2ccc(C)cc2)CCO1 (stereo unspecified) | 3.55 µM (active) | –
COc1ccc2c(c1)-c1ccccc1S(=O)(=O)N2C(C)=O | inactive | –
CC(C)(CCc1nc2ccccc2[nH]1)C(=O)O | – | -1.06% [at 11.4 µM]
COc1ccc(S(=O)(=O)N2CCN(CC(=O)Nc3cc(OC)cc(OC)c3)CC2)cc1 | 3.98 µM (active) | –
Cc1nc2cnc(N3CCOCC3)nc2n(C)c1=O | inactive | –
CO[C@@H]1CC[C@@]2(C)[C@@H](CC[C@@]3(C)[C@H]2CC=C2[C@H]4CC(C)(C)[C@H](O)[C@@H](OC(C)=O)[C@]4(CO)[C@H](O)C[C@]23C)[C@@]1(C)CO (tested in a mixture with another compound) | inactive | –
CC(=O)OCC(=O)[C@@]1(O)CC[C@@H]2[C@H]3CCC4=CC(=O)CC[C@]4(C)[C@]3(F)[C@@H](O)C[C@@]21C | inactive | –
Cc1c(O)c(=O)n(-c2ccccc2)n1C | – | -20.9% [at 25.6 µM]
O=c1c(-c2ccc(Cl)cc2)nc2cnc(N3CCOCC3)nc2n1C1CC1 | inactive | –
Cn1c(=O)c(-c2cccs2)nc2cnc(Oc3ccccc3)nc21 | inactive | –
CCCc1cc2c(n1CCc1ccc(Cl)cc1)C(C)C1CN(C(=O)c3ccccc3)C(C)(C(=O)OC)C21 (stereo unspecified) | 5.01 µM (active) | –
CC(Oc1ccccc1)C(=O)Nc1nc2c(s1)C(=O)CC(C)(C)C2 (stereo unspecified) | inactive | –
Cc1ccc(C(=O)NCCCN2CCOCC2)cc1N1CCCC1=O | inactive | –

SMILES | AC50 | activity, negative = inhibition
Cc1c(Br)c([N+](=O)[O-])nn1C(C)C(=O)Nc1nccs1 (stereo unspecified) | 20 µM (active) | –
COC(=O)c1cc(OC)c(OC)cc1NC(=S)N1CCCCC1 | 3.98 µM (active) | –
CC(C)(C)NCC[C@@H](O)c1cc(C(F)(F)F)nc2c(C(F)(F)F)cccc12 | – | -13.6% [at 11.4 µM]
Cc1cc(Cl)ccc1OC(C)C(=O)Nc1ccc(S(=O)(=O)Nc2cnc3ccccc3n2)cc1 (stereo unspecified) | – | -1.77% [at 2.29 µM]
CS(=O)(=O)Nc1cccc(-c2ccc3ncnc(N4CCNCC4)c3c2)c1 | 15.8 µM (active) | –
COc1ccc(COC(=O)N/N=C(\C)CC(=O)Nc2c(C)cc(C)cc2C)cc1 | 1.78 µM (active) | –
COc1cccc(-n2ccnc2SCC(=O)Nc2nccs2)c1 | 3.55 µM (active) | –
CC1(C)SC(=S)N(Cc2ccc3c(c2)OCO3)C1N(O)C(=O)NC1CCCCC1 (stereo unspecified) | 1.12 µM (active) | –
CC1=NN(c2ccc(S(=O)(=O)O)cc2)C(=O)/C1=C\c1ccc(Cl)cc1 | – | 2.74% [at 11.4 µM]
O=[N+]([O-])c1ccc(N2CCCCC2)c(Cl)c1N1CCCCC1 | inactive | –
O=C(O)[C@@H]1[C@@H](C(=O)O)[C@]23C[C@@]2(C(=O)O)[C@]2(C(=O)O)CCC3=C3CCCC312 | – | 7.71% [at 11.4 µM]
O=C(O)C1CCN(c2ncccn2)CC1 | inactive | –
CN1CCN(c2ncc3nc(-c4cccs4)c(=O)n(Cc4cccs4)c3n2)CC1 | 10 µM (active) | –
NCCCCCCCCCCN | inactive | –
CC(=O)COC(=O)CCc1nc2ccccc2[nH]c1=O | inactive | –
NS(=O)(=O)c1cc(Cl)c(Cl)c(S(N)(=O)=O)c1 | inactive | –
CN1C(=C2C(=O)OC(C)(C)OC2=O)Sc2ccccc21 | inactive | –
CCN(CC)CC[n+]1ccc2c(C)c3[nH]c4ccccc4c3c(C)c2c1 | – | -16.9% [at 11.4 µM]
CCSC(=N)N | inactive | –
CCCCSC(=S)N(C)C1CCS(=O)(=O)C1 (stereo unspecified) | inactive | –
CC(=O)c1c(C(C)=O)c(C)n(NC(=O)c2ccncc2)c1C | inactive | –
COCCn1c(=O)c(-c2cccs2)nc2cnc(Oc3ccc(OC)cc3)nc21 | 0.794 µM (active) | –
